HSF1 activator: HSF-1 activators, primary screen, NIH3T3-HGL cells, MG132 stress, luminescence, single point; activation, % at 9 µM; NIH3T3-HGL HSF-1 luciferase reporter, 8 h; 100% = twice DMSO control signal; AID 504408, 2011; 1.7% of 300,000 active;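 active = mean replicate activation of at least 50% with a set share of replicates each reaching 50%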;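 also: 0% = median of the neutral control wells and 100% = twice that signal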
FXN GAA850 act: FXN promoter activators, primary screen, cell-based, luciferase luminescence, HEK293 lucGAA850 | AID 540364, 2011 | activation, % at 6 µM | 0.56% of 360,000 active | HEK293 lucGAA850 FXN promoter luciferase reporter, 24 h; percent of 10 µM SAHA response;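 active = activation above the average of all compounds screened plus 3 SD, cutoff fixed separately per campaign, cut at about 7.5% in these data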;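 also: 0% = DMSO wells and 100% = 10 µM SAHA wells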
AHR act: AHR activators, primary screen, cell-based, luminescence, luciferase reporter, human; 2.5% of 320,000 active; Aryl hydrocarbon receptor (Homo sapiens), P35869; AHR-responsive luciferase reporter cells; activation, % at 5 µM; in the data active = activation above about 47%;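 also: 0% = vehicle wells and 100% = reference agonist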
Target sequence (P35869 whole entry, looked up): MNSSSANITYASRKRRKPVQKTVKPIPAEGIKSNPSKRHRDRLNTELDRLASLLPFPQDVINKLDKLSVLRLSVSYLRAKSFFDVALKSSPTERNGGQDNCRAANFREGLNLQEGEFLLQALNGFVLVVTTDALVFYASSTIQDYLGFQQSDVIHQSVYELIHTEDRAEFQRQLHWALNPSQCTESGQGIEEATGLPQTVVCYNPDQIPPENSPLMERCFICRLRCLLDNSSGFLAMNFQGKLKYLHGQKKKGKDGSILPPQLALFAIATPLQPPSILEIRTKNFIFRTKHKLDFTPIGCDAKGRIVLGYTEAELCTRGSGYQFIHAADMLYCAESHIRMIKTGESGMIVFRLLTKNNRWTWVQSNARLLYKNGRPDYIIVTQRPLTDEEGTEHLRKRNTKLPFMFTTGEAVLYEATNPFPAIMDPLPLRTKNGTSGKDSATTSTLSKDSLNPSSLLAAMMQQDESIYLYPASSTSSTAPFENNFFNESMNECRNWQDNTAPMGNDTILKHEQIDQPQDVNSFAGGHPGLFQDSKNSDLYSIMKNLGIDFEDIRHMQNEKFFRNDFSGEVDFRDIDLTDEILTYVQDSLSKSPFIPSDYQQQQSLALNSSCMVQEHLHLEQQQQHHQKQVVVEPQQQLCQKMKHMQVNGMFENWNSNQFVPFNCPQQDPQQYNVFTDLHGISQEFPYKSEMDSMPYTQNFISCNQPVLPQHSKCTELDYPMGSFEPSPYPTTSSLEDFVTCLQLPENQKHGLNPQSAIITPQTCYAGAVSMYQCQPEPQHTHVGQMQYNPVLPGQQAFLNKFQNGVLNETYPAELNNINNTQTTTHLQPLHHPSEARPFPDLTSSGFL
HSF1 inh: HSF1 inhibitors in luciferase reporter cells, primary screen, cell-based, NIH3T3, luminescence | 0.77% of 300,000 active | activity change, negative = inhibition, % at 7.5 µM (by protocol) | AID 2098, 2009 | NIH3T3-HGL HSE-luciferase, MG132-induced, luminescence 8 h; active compounds read low;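 active = more than half of replicate wells show activity change below -50%, luminescence cut by over half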;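 also: luciferase reports HSF-1 transcriptional activity via heat shock element; 0% = median of DMSO wells and -100% = zero luminescence signal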
DAX1 inh: DAX1 (NR0B1) inhibitors, primary screen, cell-based, HEK293, Gal4-DAX1, luciferase luminescence; 0.99% of 340,000 active; Nuclear receptor subfamily 0 group B member 1 (Homo sapiens), P51843; inhibition, % at 6.75 µM; HEK293 Gal4-DAX1 luciferase reporter;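 active = inhibition above the mean over all tested compounds plus 3 SD, cut at about 4.2% in these data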;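 also: 0% = DAX1-transfected cells with DMSO and 100% = empty-vector control cells with DMSO; inhibition shows as a rise in luminescence from relieved DAX1 repression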
HSP90 refold inh: HSP90 inhibitors, primary screen, cell lysate, luminescence. Heat shock protein HSP 90 (rabbit reticulocyte lysate; luciferase refolding). Rabbit reticulocyte lysate, luciferase refolding luminescence, 3 h. inhibition, % at 5.6 µM. 0.91% of 290,000 active;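 active = inhibition above the screen-wide mean plus 3 SD, computed separately per campaign, cut at about 16% in these data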;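 also: 0% = DMSO wells and 100% = 60 µM geldanamycin wells; inhibitors lower the luminescence because luciferase stays unfolded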
* = called active by the depositor; ? = inconclusive; . = not tested or not shown. Compounds with a hit are over-represented: about 5.9% of the library has one in this group of screens.

SMILES	HSF1 activator	FXN GAA850 act	AHR act	HSF1 inh	DAX1 inh	HSP90 refold inh
O=c1cc(-c2cccc(Br)c2)oc2cccc(O)c12	12	1	49*	6	0	.
O=C(NCc1ccccn1)Nc1ccc(Br)cc1Cl	27	2	1	25	2	-6
O=C(CSS(=O)(=O)O)N1CCN(C(=O)c2ccoc2)CC1	-10	2	-1	-3	2	0
CCn1c(NC(=S)Nc2ccccc2)nc2ccccc21	-69	0	56*	-60*	2	-2
COc1ccc(N(CC(=O)Nc2ccc3c(c2)OCCO3)S(=O)(=O)c2cccc(C)c2)cc1	.	-3	.	.	1	.
Cc1cnc(N)nc1-c1ccccc1	.	1	.	.	3	.
CCn1cc(Br)c(C(=O)Nc2ccc(Cl)c(Cl)c2)n1	45	2	77*	18	2	0
COc1ccccc1CCC(=O)OCC(=O)Nc1cccc(S(=O)(=O)N2CCOCC2)c1	-73	3	-2	-63*	-2	.
COc1ccc(-c2nc(CNS(=O)(=O)c3ccc(OC)c(OC)c3)cs2)cc1	-70	0	10	-63*	-1	1
CC(=O)NN1CCc2cc3ccc(C)cc3nc21	-18	2	9	-3	1	-8
COC(=O)/C(=C/c1cccnc1)NC(=O)c1ccccc1	92*	2	-2	39	-2	4
O=C(Cc1ccc(Cl)cc1)N1CCc2ccccc2C1	59*	2	-5	45	2	.
COc1ccc(CNC(=O)[C@H](C)NC(=O)C2CCN(C(=O)[C@@H](N)CCSC)CC2)cc1	-2	0	1	1	4.4*	0
Cc1ccc(O)c(-c2cc(-c3cccc(F)c3)n[nH]2)c1	?	2	56*	57	0	2
CCOc1ccc(NC(=O)CC(Cc2cc(C)cc(C)c2)C(=O)O)cc1 (stereo unspecified)	-8	2	.	-2	0	1
COc1cc(/C=C(\C#N)c2ccccn2)ccc1OCc1ccccc1	22	2	-1	15	0	7
O=C(/C=C/c1cc(Br)ccc1F)Nc1cccnc1	39	-1	20	7	2	2
Cc1c(Cl)cccc1NC(=S)N/N=C/c1ccccc1Cl	27	.	30	14	.	2
O=C(NC1CCCC1)c1ccc2c(c1)S(=O)(=O)c1ccccc1C2=O	-12	4	9	-2	-1	.
COc1ccc(CC(N)c2csc(Nc3ccc(S(C)(=O)=O)cc3)n2)cc1 (stereo unspecified)	.	0	.	.	.	.
O=C(O)CSc1nc2sc3c(c2c(=O)n1-c1ccccc1)CCC3	-10	0	8	-12	1	-5
O=c1oc2ccccc2c(Nc2ccccc2O)c1[N+](=O)[O-]	-4	0	11	-7	0	7
CCNc1nc(NCC)n2c(SCC(=O)Nc3ccc(C(F)(F)F)cc3[N+](=O)[O-])nnc2n1	70*	-1	-1	31	0	-3
COc1cccc(CNC(=O)COC(=O)/C=C/c2ccc(SC)cc2)c1	.	-1	0	.	-1	.
CCNC(=O)C1(C)CCN(Cc2ccccc2C#N)C1 (stereo unspecified)	.	0	.	.	.	.
SMILES	HSF1 activator	FXN GAA850 act	AHR act	HSF1 inh	DAX1 inh	HSP90 refold inh
O=C(CSc1nccc(=O)[nH]1)Nc1ccc(N2CCOCC2)cc1	-1	0	1	-1	-1	2
S=c1[nH]nc(-c2cc(-c3ccccc3)n[nH]2)n1/N=C/c1cccc(Cl)c1	8	4	23	1	2	-2
O=c1c(-c2ccc(Br)cc2)[n+]([O-])c2ccccc2n1OCc1ccccc1	-2	0	4	2	1	7
CC(=O)c1c(C)[nH]c(C(=O)CSc2nnc(-c3cccs3)n2Cc2ccccc2)c1C	15	-3	7	7	-2	-2
COc1ccc(CCNC(=O)c2ccc(SC)cc2OC)cc1	13	1	-3	5	0	7
Cc1ccc(Nc2nc(-c3ccncc3)nc3ccccc23)cc1	-12	2	38	-11	.	-1
CN(Cc1ccccc1)C(=O)CCC1CCN(C(=O)CC2=CCCCC2)CC1	71*	0	.	44	-1	-1
CC1(C)C2CCC(C2)C1(C)NC(=O)CN1CCCC1 (stereo unspecified)	8	2	1	1	0	-1
CC12c3ccccc3C(c3ccccc31)C1C(=O)N(Cc3cccnc3)C(=O)[C@H]12 (stereo partly specified)	70*	1	0	29	0	2
CCCCCOc1ccc(NC(=O)C(=O)NCC2CCCN2CC)cc1 (stereo unspecified)	9	-1	-1	6	-1	4
Cc1ccc(C(=O)Nc2cnc3ccccc3c2)cc1	-73	-9	44	-67*	-6	87*
CCCSc1nc2c(cnn2-c2ccccc2)c(=O)[nH]1	25	1	44	1	1	-2
Cc1ccc(C2/C(=C(\O)c3c(C)nc4c(C)cccn34)C(=O)C(=O)N2CCN(C)C)o1 (stereo unspecified)	.	0	.	.	2	.
CCOC(=O)c1ccc(N=Nc2c(C)[nH]n(-c3ccccc3)c2=O)cc1	2	1	3	-10	2	2
C=C(C)Cn1c(NCCC)nc2c1c(=O)n(C)c(=O)n2C	-64	0	0	-53*	0	-6
CC(=O)c1cccc(NC(=O)CCn2c(=S)oc3ccccc32)c1	14	2	2	10	0	-1
O=C(CSc1nc2ccccc2s1)N1CCCCC1	28	2	13	10	3	4
CCOC(=O)c1c(C)oc2c1c(CN1CCN(C(=O)OCC)CC1)c(O)c1ccccc12	4	2	50*	6	1	-1
CCCCCCP(=O)(O)c1ccccc1	9	-1	0	3	6.1*	-1
CCOc1cc(CNc2ccc3cn[nH]c3c2)ccc1OC	-42	1	53*	-31	-1	3
Cc1ccc(C(=O)c2coc3ccc(O)c(Cl)c23)cc1	8	2	12	8	6.5*	-11
NC(=O)CSc1nc(C2CC2)nc2sc3c(c12)CCCC3	.	5	4	.	5.6*	2

Screening data from PubChem.
